Measurements taken from PubChem BioAssay AID588689 (Southern Research Specialized Biocontainment Screening …, 2011).
Screen size: about 340,000 compounds; about 1,000 (0.29%) were called active. Rule as the data show it: inconclusive = inhibition above about 29% without an active follow-up result; inactive = below that. Not all results are given here. Measured potencies and affinities stand elsewhere.

Molecular target: Genome polyprotein (Dengue virus type 2 (strain 16681-PDK53)) (UniProt P29991)
Sequence (P29991 whole entry, looked up): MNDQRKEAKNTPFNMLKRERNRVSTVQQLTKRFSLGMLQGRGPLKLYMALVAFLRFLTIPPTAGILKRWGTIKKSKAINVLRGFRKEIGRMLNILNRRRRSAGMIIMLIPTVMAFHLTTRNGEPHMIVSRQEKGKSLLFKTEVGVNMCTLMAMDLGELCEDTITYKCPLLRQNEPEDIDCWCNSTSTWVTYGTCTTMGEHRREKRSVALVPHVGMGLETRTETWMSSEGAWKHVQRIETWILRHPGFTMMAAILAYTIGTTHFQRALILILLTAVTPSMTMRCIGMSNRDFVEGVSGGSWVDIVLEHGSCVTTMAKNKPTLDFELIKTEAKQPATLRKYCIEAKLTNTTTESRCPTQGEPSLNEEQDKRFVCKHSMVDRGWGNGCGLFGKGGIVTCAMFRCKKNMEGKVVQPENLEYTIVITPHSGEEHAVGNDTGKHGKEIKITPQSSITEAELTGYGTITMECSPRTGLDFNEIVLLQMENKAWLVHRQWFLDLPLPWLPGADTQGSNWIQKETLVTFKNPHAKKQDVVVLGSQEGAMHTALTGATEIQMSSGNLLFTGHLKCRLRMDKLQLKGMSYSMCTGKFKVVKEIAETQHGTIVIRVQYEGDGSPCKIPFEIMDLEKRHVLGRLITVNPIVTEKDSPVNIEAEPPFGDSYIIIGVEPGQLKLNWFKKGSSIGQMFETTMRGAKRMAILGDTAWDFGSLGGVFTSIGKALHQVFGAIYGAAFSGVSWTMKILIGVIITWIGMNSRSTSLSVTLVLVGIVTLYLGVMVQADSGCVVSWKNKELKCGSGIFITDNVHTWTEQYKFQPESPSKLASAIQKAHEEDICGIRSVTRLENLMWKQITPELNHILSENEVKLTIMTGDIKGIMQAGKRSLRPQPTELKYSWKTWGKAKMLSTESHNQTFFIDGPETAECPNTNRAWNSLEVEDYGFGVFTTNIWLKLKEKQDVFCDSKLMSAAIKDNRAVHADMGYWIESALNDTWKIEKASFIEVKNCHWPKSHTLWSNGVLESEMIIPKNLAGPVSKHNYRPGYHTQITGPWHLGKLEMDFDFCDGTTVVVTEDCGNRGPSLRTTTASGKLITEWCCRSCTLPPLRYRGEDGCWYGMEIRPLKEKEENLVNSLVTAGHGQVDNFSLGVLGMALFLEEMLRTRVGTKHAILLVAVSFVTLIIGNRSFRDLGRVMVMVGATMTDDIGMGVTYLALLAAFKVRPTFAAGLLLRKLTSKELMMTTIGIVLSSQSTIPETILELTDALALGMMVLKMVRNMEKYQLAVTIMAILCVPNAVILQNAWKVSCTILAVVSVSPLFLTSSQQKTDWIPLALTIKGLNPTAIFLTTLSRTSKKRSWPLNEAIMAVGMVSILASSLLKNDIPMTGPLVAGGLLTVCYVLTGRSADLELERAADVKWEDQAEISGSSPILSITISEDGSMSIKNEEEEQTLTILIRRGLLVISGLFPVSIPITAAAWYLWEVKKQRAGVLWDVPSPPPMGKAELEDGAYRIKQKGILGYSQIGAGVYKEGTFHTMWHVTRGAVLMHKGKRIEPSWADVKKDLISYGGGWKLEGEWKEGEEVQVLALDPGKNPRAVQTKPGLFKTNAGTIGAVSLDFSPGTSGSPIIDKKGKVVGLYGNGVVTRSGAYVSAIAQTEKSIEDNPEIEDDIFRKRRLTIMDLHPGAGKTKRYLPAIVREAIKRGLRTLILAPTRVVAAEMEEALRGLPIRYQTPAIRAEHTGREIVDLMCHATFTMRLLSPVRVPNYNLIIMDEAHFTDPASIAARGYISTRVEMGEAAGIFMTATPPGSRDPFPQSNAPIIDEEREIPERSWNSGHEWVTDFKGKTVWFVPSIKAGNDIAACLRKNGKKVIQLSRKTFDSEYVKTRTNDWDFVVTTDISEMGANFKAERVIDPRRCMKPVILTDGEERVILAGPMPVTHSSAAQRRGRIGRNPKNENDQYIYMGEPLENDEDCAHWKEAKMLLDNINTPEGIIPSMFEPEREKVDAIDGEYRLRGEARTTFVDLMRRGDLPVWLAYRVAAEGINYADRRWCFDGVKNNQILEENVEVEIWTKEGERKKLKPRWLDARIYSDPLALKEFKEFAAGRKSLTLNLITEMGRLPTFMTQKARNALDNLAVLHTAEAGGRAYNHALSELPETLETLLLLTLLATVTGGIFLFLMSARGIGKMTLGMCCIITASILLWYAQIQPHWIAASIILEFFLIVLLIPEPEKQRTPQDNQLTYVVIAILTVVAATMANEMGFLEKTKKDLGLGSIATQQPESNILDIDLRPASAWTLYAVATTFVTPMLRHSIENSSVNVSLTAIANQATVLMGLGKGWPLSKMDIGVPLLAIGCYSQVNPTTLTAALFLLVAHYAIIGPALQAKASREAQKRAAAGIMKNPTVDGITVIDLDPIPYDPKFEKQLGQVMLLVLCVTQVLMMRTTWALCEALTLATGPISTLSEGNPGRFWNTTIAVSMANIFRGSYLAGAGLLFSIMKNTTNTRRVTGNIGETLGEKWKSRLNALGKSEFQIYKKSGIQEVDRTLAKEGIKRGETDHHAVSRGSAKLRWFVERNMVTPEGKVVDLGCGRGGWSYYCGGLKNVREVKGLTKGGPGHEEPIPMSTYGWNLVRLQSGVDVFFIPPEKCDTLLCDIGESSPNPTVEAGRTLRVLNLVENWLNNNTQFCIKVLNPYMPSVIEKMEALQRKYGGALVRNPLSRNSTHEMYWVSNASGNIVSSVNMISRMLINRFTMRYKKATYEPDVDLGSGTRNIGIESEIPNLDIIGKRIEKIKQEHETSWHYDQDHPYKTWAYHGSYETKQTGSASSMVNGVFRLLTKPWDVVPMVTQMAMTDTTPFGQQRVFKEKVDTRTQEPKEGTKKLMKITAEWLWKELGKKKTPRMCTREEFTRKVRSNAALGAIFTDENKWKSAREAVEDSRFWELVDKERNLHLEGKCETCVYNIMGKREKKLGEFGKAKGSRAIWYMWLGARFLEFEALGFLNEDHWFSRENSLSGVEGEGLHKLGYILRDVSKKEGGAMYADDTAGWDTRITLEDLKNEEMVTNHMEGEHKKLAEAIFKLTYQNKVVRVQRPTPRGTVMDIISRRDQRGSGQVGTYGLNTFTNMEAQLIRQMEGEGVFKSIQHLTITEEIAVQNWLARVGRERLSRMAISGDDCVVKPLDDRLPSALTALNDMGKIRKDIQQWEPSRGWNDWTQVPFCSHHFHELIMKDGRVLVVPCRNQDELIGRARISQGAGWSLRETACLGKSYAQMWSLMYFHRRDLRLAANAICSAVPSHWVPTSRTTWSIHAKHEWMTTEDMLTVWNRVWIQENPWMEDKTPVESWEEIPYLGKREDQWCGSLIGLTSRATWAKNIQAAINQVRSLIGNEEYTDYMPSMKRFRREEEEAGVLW
Experiment: Dengue-2 NS5 methyltransferase inhibitors, primary screen, biochemical, confirmation dose response (AID 588689)
Details: Dengue-2 NS5 methyltransferase capping enzyme assay, at 25 µM, stronger effect = higher value
[1] = measured here: pilot screen replicate inhibition

Row | SMILES | inhibition | inhibition [1]
1 | C/C=N\NC(=O)CNC(=O)CNC(=O)c1ccccc1 | -9.83% (inactive) | 
2 | Oc1ccc(Cl)cc1CNC1CCCCC1 | -11.2% (inactive) | 
3 | Oc1ccc(CNC2CCCCC2)cc1 | -4.06% (inactive) | 
4 | CC(=O)NCCNC(=O)c1oc2ccccc2c1CSc1ncn[nH]1 | 0% (inactive) | 
5 | Cc1cc(C)nc(N/N=C/c2ccccc2OCC(=O)O)n1 | 0% (inactive) | 
6 | COc1cccc(N=Cc2nc(-c3ccccc3)oc2OC(C)=O)c1 | -7.76% (inactive) | 
7 | COc1ccc(N=Cc2nc(-c3ccccc3)oc2OC(C)=O)cc1 | -15.3% (inactive) | 
8 | O=C1c2ccccc2C(=O)N1c1ccccc1 | -3.62% (inactive) | 
9 | COc1ccc(-c2noc(-c3ccccc3C(=O)NCc3ccco3)n2)cc1OC | -1.61% (inactive) | 
10 | CCOC(=O)N1CCN(C(=O)/C=C/c2ccc(OC)c(OC)c2)CC1 | -5.82% (inactive) | 
11 | COc1ccccc1/C=c1\sc2nc(-c3ccco3)nn2c1=O | 20.1% (inactive) | 
12 | COc1ccccc1/C=C/C=c1\sc2nc(=O)c(Cc3ccccc3)nn2c1=O | -9.19% (inactive) | 
13 | COc1ccccc1/C=c1\sc2nc(-c3ccccc3OC)nn2c1=O | 5.01% (inactive) | 1.52%
14 | CCOc1ccccc1/C=c1\sc2ncnn2c1=O | 3.42% (inactive) | 
15 | Cc1cccc(NS(=O)(=O)c2ccc(NS(=O)(=O)c3cccs3)cc2)c1 | 13.3% (inactive) | 
16 | N#C/C=C/N1CCC(Cc2ccccc2)CC1 | -4.96% (inactive) | 
17 | N#CCCN(C(=O)COC(=O)Cc1ccc(Br)cc1)c1ccccc1 | -13.2% (inactive) | 
18 | CC(C)c1[nH]c(=O)c(C#N)c2c1CSC(C)(C)C2 | -6.61% (inactive) | 
19 | COc1ccc(C(CCN2CCOCC2)c2c(O)cc(OC)cc2OC)cc1 (centres undefined) | -0.7% (inactive) | 
20 | OCc1ccccc1CNCc1ccccc1 | -5.52% (inactive) | 
21 | Oc1ccccc1CNCc1ccccc1 | -2.38% (inactive) | 
22 | CSc1ncccc1C(=O)OCc1cccc([N+](=O)[O-])c1 | 0% (inactive) | 
23 | COc1ccc(NC(=O)N(C)C[C@@H]2OCc3cnnn3CCCC(=O)N([C@H](C)CO)C[C@H]2C)cc1 | 0.55% (inactive) | 

Row | SMILES | inhibition | inhibition [1]
24 | Cc1ccc(C(=O)Nc2ccc3cn[nH]c3c2)cc1S(=O)(=O)N1CCOCC1 | -0.88% (inactive) | 
25 | CC(C)c1cc(=O)oc2c3c4c(cc12)CCCN4CCC3 | 0% (inactive) | 
26 | O=c1oc2c3c4c(cc2c2c1CCC2)OCCN4CCC3 | 24.7% (inactive) | 
27 | N/C(=N\OC(=O)CCC1CCCCC1)c1cccc([N+](=O)[O-])c1 | -1.88% (inactive) | 1.82%
28 | O=C(CSc1ccccc1)N1CCN(S(=O)(=O)c2ccccc2F)CC1 | 3.25% (inactive) | 
29 | C=CCn1c(NC(=O)c2ccc(Br)o2)c(S(=O)(=O)c2ccccc2)c2nc3ccccc3nc21 | -4.19% (inactive) | 
30 | CCCCn1c(NC(=O)c2ccco2)c(S(=O)(=O)c2ccc(C)cc2)c2nc3ccccc3nc21 | -64.2% (inactive) | 
31 | OCCC1CN(Cc2cnn(-c3ccccc3Cl)c2)CCN1Cc1ccsc1 (centres undefined) | -2.26% (inactive) | 
32 | CC(C)N(C(=O)[C@H]1C[C@H](CC(=O)NCCN2CCOCC2)C(=O)N2CCc3c([nH]c4cc(-c5ccco5)ccc34)[C@]12C)C(C)C | -6.51% (inactive) | 
33 | Cc1nn(-c2ccccc2)c(C)c1-c1ccccc1O | -5.22% (inactive) | -6.7%
34 | Cc1cccc(C2c3c(n(C)c(=O)n(C)c3=O)N=C3c4ccccc4C(=O)C32)c1 (centres undefined) | 2.3% (inactive) | 
35 | O=C(O)COc1ccc2nsnc2c1Cl | -9.55% (inactive) | 
36 | C=C(CC)C(=O)c1ccc(OCC(=O)O)c(Cl)c1Cl | -3.73% (inactive) | 
37 | CCOCCCNCC(O)c1ccccc1 (centres undefined) | 0% (inactive) | 
38 | CC1(C)CC(=NO)CC(C)(C)N1 | 0% (inactive) | 
39 | COc1ccc(S(=O)(=O)/N=C2/NC(=O)/C(=C\c3cc(OC)c(OC)cc3[N+](=O)[O-])S2)cc1 | 2.45% (inactive) | 
40 | COc1ccc([N+](=O)[O-])cc1NS(=O)(=O)c1ccccc1 | 5.1% (inactive) | 
41 | COc1cc(C(=O)Nc2ccc(S(=O)(=O)Nc3ncccn3)cc2)c([N+](=O)[O-])cc1OC | 0.74% (inactive) | 
42 | Cc1cc(NS(=O)(=O)c2ccccc2)c([N+](=O)[O-])cc1C | 4.34% (inactive) | 
43 | Cc1ccc(/C=N/NC(=O)C(C)Oc2cccc3ccccc23)o1 (centres undefined) | -3.22% (inactive) | 
44 | CCC1(C)NC(=O)N(CC(=O)N2CCC(Cc3ccccc3)CC2)C1=O (centres undefined) | -9.76% (inactive) | 
45 | CC(Cc1ccccc1)=NNc1ccc([N+](=O)[O-])cc1[N+](=O)[O-] | 10.5% (inactive) | 
46 | C/C(CC(C)C)=N/Nc1ccc([N+](=O)[O-])cc1[N+](=O)[O-] | -3.83% (inactive) | 
